# Measured values taken from PubChem BioAssay (EPA / NIEHS).
# A structure can be active in one record and inactive in another. Active and inactive are the calls of the source. Rule for the calls: active = hit-call score of the fitted dose curve at least 0.9, where 1 is the maximum; inactive = score below 0.9.
# Assay: CCTE_Shafer_MEA_acute_burst_percentage_std: CCTE's Neural Acute Assay for Standard Deviation of Burst Percentage, Shafer Lab (AID 2284018);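 note: fitted in the negative direction so actives lower burst percentage SD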
# Protocol: CCTE_Shafer_MEA_acute assay is conducted using Axion Biosystems 48 well microelectrode array (MEA) plates and Maestro recording system. Each well of the MEA plate contains a grid of 16 microelectrodes embedded in the culture surface. Electrically active cells, such as neurons, can be cultured over the electrodes, and electrical activity in these cells can be recorded extracellularly. The spontaneous firing of neurons is captured from each electrode on a microsecond timescale providing both temporally and spatially precise data. […] The CCTE_Shafer_MEA_acute assay uses primary cultures of rat cortical neurons. As these cultures mature over time, neural networks develop functional activity and form cohesive networks in which electrical activity can be highly coordinated. Baseline 40-minute recordings are made on days post-plating 13 or 15, followed by a secondary 40-minute recording after chemical exposure.CCTE_Shafer_MEA_acute_burst_percentage_std is a component of the CCTE_Shafer_MEA_acute assay. It measures the percentage of spikes (action potential firing) in a single-electrode burst (temporally-clustered groups of spikes) as the number of spikes in bursts divided by the total number of spikes during a recording in a microelectrode array (MEA) using Axion Biosystems Maestro 768 channel amplifier with the AxIS adaptive spike detector. The standard deviation of the burst percentages across electrodes is calculated to report a well-level value. The recordings before and after chemical treatment are used to calculate a percent change in the standard deviation of the burst percentage in each well.Data from the assay component CCTE_Shafer_MEA_acute_burst_percentage_std was analyzed into 1 assay endpoint. This assay endpoint, CCTE_Shafer_MEA_acute_burst_percentage_std, was analyzed in the negative analysis fitting direction relative to DMSO as the negative control and baseline of activity. Using a type of functional reporter, gain or loss-of-signal activity can be used to understand electrical activity.
# Spontaneous activity in the cortical cultures was recorded using an Axion Biosystems Maestro 768 channel amplifier and Axion Integrated Studios (AxIS) v1.8 (or later) software. The amplifier recorded from all channels simultaneously (gain = 1200 x; sampling rate = 12.5 kHz/channel): raw signals were filtered with a Butterworth band-pass filter (300-5000 Hz), which filters out slower local field potentials leaving only fast potentials, i.e., "spikes", arising from extracellular currents associated with action potentials (Pine 2006; Wheeler and Nam 2011). On-line spike detection of filtered signals was conducted with the AxIS adaptive spike detector, using a threshold of 8x the root mean squared (rms) noise on each channel. Any electrodes with rms noise levels greater than 5 uV were grounded (e.g., no data were recorded). Once grounded, an electrode was grounded for the duration of the experiment. All recordings were conducted at 37 C. Wells were deemed usable if on the day of the exposure >/= 10 electrodes were active (defined as >/= 5 spikes/min). On DIV 13 or 15, a minimum of three wells from one cortical culture preparation were treated with each compound (0.03-40 uM). Prior to recording baseline activity, each mwMEA plate was placed in the Maestro at 37 C and allowed to sit for 20 min while firing rates stabilized. Baseline activity (40 min) was recorded before the addition of each compound. An additional 40 min of spontaneous activity was recorded in the presence of each compound. Changes in network parameters relative to baseline were assessed following compound treatment.
SMILES,AC50,outcome
C[C@H]1[C@H](c2ccc(Cl)cc2)SC(=O)N1C(=O)NC1CCCCC1,28.4 µM (active),–
CCC(C)(C)C(=O)OC1=C(c2ccc(Cl)cc2Cl)C(=O)OC12CCCCC2,–,inactive
N#CN,–,inactive
O=S1OCC2C(CO1)C1(Cl)C(Cl)=C(Cl)C2(Cl)C1(Cl)Cl (stereo unspecified),0.102 µM (active),inactive
O=S(=O)(O)C(F)(F)C(F)(F)C(F)(F)C(F)(F)C(F)(F)C(F)(F)C(F)(F)C(F)(F)F,–,inactive
CC(C)OC(=O)Nc1cccc(Cl)c1,–,inactive
CNC(=O)CSP(=S)(OC)OC,–,inactive
CC1(C)C(C=C(Cl)Cl)C1C(=O)OC(C#N)c1ccc(F)c(Oc2ccccc2)c1 (stereo unspecified),5.28 µM (active),inactive
CC[C@H](C)[C@H]1O[C@]2(C=C[C@@H]1C)C[C@@H]1C[C@@H](C/C=C(\C)[C@@H](O[C@H]3C[C@H](OC)[C@@H](O[C@H]4C[C@H](OC)[C@@H](O)[C@H](C)O4)[C@H](C)O3)[C@@H](C)/C=C/C=C3\CO[C@@H]4[C@H](O)C(C)=C[C@@H](C(=O)O1)[C@]34O)O2 (tested in a mixture with another compound),0.0752 µM (active),–
Oc1ccc(Cl)cc1Cc1ccccc1,8.33 µM (active),–
CCC(C)Nc1c([N+](=O)[O-])cc(C(C)(C)C)cc1[N+](=O)[O-] (stereo unspecified),0.935 µM (active),–
CCCN(CCC)c1c([N+](=O)[O-])cc(C(F)(F)F)cc1[N+](=O)[O-],20 µM (active),–
O=C1c2ccccc2C(=O)N1SC(Cl)(Cl)Cl,–,inactive
N#Cc1c(Cl)c(Cl)c(Cl)c(C#N)c1Cl,–,inactive
ClC1C(Cl)C(Cl)C(Cl)C(Cl)C1Cl (stereo unspecified),–,inactive
COP(=S)(OC)Oc1ccc(SC)c(C)c1,33.2 µM (active),–
O=C(O)CCCOc1ccc(Cl)cc1Cl,–,inactive
CC(C)N(C(=O)COc1nnc(C(F)(F)F)s1)c1ccc(F)cc1,3.55 µM (active),inactive
O=[N+]([O-])/N=C1\NCCN1Cc1ccc(Cl)nc1,–,inactive
Oc1cc(Cl)ccc1Oc1ccc(Cl)cc1Cl,–,inactive
CNC(=O)/C=C(\C)OP(=O)(OC)OC,–,inactive
Clc1ccccc1-c1nnc(-c2ccccc2Cl)nn1,–,inactive
CCCN(CCOc1c(Cl)cc(Cl)cc1Cl)C(=O)n1ccnc1,–,inactive
